GCN5L2 inh: inhibitors of human GCN5L2 histone acetyltransferase | GCN5L2 HAT assay, ThioGlo1 CoA-SH fluorescence | Potency, µM (series often up to 58.9 µM), for the others: at the highest dose activity change, negative = inhibition, usual class: inhibitors | 0.21% of 390,000 active; also: % is scaled to controls: 0 for no effect and ±100 for the full control effect
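GCN5L2 (20nM final) in 50mM HEPES, 0.1mM EDTA pH 7.5, 0.01% Tween-20 was preincubated 15 min at room temperature with compound, then given ThioGlo1 (50uM), H3(1-25) peptide (75uM) and acetyl-CoA (70uM); CoA-thiol fluorescence (Ex340/Em540) was read at 0 and 20 min.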
RECQ1 inh: RECQ1 (human) helicase inhibition; RECQ1 DNA unwinding, red fluorescence kinetic read; Potency, µM (series often up to 57.3 µM), without a hit: at the top dose activity, negative = inhibition, actives largely listed as inhibitors; 0.54% of 240,000 active; AID 2549;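 also: plate controls were vehicle for no effect and no enzyme for full effect; nearly all actives have a fitted effect of over 30% in size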
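50 nM RECQ1T1 preincubated 15 min with compound in Tris pH 8.0 buffer with MgCl2, DTT, Tween-20 and 2.5 ug/ml poly(dI-dC); started with 200 nM TAMRA/BHQ-2 forked duplex and 2 mM ATP. Unwinding read as fluorescence (525/598 nm), two reads 2 h apart.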
BLM helicase inh: blocks DNA unwinding by human BLM helicase | P54132 | recombinant BLM DNA unwinding, fluorescence dequenching | Potency, µM (highest dose often 56.1 µM), for inactives: at the top dose activity change, negative = inhibition, actives largely listed as inhibitors | 0.2% of 350,000 active | AID 2528;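 also: plate controls were vehicle for no effect and no enzyme for full effect; nearly all actives have a fitted effect of over 35% in size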
ERG-DNA inh: inhibitors of human ERG Ets domain-DNA interaction. P11308. fluorescence polarization, His-ERG Ets domain / labelled DNA. Potency, µM (series often up to 76.9 µM), for inactives: at the highest dose FP activity, negative = inhibition, actives largely listed as inhibitors. 0.028% of 370,000 active. AID 624246; active = well fitted inhibition curve with a large enough effect in the polarisation, with a control signal flat; inconclusive = small, poorly fitted or top-dose-only effect, or effect the other way, or a change in a side signal; inactive = no such curve, though single readings can be large or run the other way; the % refers to the polarisation;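 also: polarization taken with two DNA probes labelled with fluorescein and Texas red; % of control where 0% means no effect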
Target sequence (P11308 whole entry, looked up, the tested form may be a part): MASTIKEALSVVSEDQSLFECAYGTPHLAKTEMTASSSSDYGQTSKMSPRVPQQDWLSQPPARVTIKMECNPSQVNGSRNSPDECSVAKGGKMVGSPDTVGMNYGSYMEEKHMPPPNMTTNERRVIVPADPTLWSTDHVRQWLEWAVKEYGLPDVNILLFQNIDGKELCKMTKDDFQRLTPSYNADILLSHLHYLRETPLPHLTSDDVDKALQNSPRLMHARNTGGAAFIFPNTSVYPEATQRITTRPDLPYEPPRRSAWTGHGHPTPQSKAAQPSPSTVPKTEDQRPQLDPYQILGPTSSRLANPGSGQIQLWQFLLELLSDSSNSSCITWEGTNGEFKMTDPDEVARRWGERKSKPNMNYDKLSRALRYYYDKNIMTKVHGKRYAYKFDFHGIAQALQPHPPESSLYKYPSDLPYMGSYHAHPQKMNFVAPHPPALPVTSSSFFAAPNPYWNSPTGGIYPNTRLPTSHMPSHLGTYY
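His-tagged ERG Ets domain (1 uM in the protein solution; 300mM KCl, 50mM Tris-HCl, 1mM EDTA, 1mM DTT, pH 7.5) received compound, then a probe mix of 5 nM fluorescein-DNA and 100nM Texas-615-DNA. Fluorescence polarization was read for both dyes.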
APEX1 inh: blocks human APE1 abasic DNA cleavage. recombinant APE1, TAMRA/BHQ-2 abasic DNA cleavage fluorescence. Potency, µM (titrated, usually from 65.8 µM), without a hit: at the top dose activity change, negative = inhibition, usual class: inhibitors. 0.35% of 350,000 active. AID 2517;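 also: plate controls were vehicle for no effect and reference inhibitor for full effect; nearly all actives have a fitted effect of over 55% in size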
Target sequence (P27695 whole entry, looked up): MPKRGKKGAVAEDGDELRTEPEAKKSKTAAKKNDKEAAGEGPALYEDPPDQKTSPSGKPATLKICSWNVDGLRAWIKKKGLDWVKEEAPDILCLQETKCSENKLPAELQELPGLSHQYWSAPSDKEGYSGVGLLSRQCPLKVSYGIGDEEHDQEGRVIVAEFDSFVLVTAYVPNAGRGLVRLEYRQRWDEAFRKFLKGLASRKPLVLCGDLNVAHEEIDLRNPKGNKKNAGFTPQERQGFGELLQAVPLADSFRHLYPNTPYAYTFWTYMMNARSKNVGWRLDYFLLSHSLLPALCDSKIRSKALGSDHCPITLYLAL
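Compound pre-exposure to 0.75 nM APE1, 15 min at ambient temperature. Reaction initiated with 50 nM TAMRA/BHQ-2 THF substrate, read immediately in kinetic mode, 525 nm excitation, 598 nm emission.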
WRN helicase inh: blocks human WRN helicase; Q14191; WRN helicase unwinding, fluorescent forked duplex, kinetic; Potency, µM (top dose mostly 114 µM), for the others: at the highest dose activity change, negative = inhibition, hits mostly inhibitors; 0.46% of 360,000 active; AID 651768; also: % is scaled to controls: 0 for no effect and ±100 for the full control effect; nearly all actives have a fitted effect of over 55% in size
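Kinetic red-fluorescence monitoring (525/598 nm) tracks WRN helicase activity after 100 nM fluorophore-quencher forked duplex and 2 mM ATP are added to 20 nM enzyme pretreated 15 min at room temperature with compound.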
An asterisk follows results filed as active; i = inactive; ? = inconclusive; · = not tested or not shown; ! = a repeat was not active; [ ] = remark or other dose. Compounds with a hit are over-represented: about 0.88% of the library has one in this group of screens. Unless noted, calls follow the shape of the dose curve; as a rule, active = well fitted curve in the direction sought with a large enough effect; inconclusive = small, poorly fitted or top-dose-only effect, or another doubt; inactive = no such curve, though single readings can be large; an effect the other way counts as inactive or inconclusive. Potency is read from the fitted curve at half-maximal effect.

SMILES	GCN5L2 inh	RECQ1 inh	BLM helicase inh	ERG-DNA inh	APEX1 inh	WRN helicase inh
Cc1cc(C(=O)NCc2ccco2)c2ccccc2n1	?	i	-2.5%	-3.7%	-5.4%	-27.0%
N#CC1=C(N)OC2=C(CCC/C2=C/c2ccoc2)C1c1ccoc1 (centres undefined)	-10.8%	22.4µM*	37.4%	·	14.1µM*	·
Cc1cc(C)n2nc(SCC(=O)Nc3cccc(C(F)(F)F)c3)nc2n1	-7.7%	·	-1.8%	-21.0%	·	·
N#Cc1ccc(N=c2ssnc2Cl)cc1	10µM*	-2.7%	1.6%	0.2%	9.9%	39.8µM*!
Cc1ccc(-c2c3c([nH]c(=S)c2C#N)CCCC3)o1	-20.7%	?	?	4.4%	?	44.7µM*
COc1ccc(S(=O)(=O)N2CCC(N3CCN(Cc4ccccc4)C(=O)C3=O)CC2)cc1	-4.3%	·	3.5%	-4.8%	·	·
COc1cc(/C=C2\SC(=S)N(C(C(=O)O)c3ccccc3)C2=O)ccc1O (centres undefined)	-8.1%	22.4µM*	-7.7%	150.9%	-11.4%	50.1µM*
COc1cc2ccc(=O)oc2cc1O	31.6µM*!	?	-1.1%	-1.1%	58.1%	-1.3%
CCn1c(=O)[nH]c2ccccc21	-4.9%	-4.7%	1.5%	·	-8.7%	·
NS(=O)(=O)c1cccc2c1c([N+](=O)[O-])cc1[nH]c(=O)c(=O)[nH]c12	?	1.41µM*!	-4.7%	·	1.58µM*	·
CC(C)C[C@@H](CC(=O)N[C@H](CC(=O)N[C@@H]1CCCC[C@H]1C(=O)N[C@H](CC(=O)N[C@@H](CCC(=O)O)CC(=O)O)Cc1c[nH]c2ccccc12)C(C)C)NC(=O)[C@@H]1CCCC[C@H]1N	·	-7.5%	7.08µM*	·	-3.9%	·
Oc1cc(O)c2c(c1)O[C@H](c1ccc(O)c(O)c1)[C@@H](O)C2	-2.2%	?	-2.5%	2.9%	11.2µM*!	·
COc1cc(/C=C2\SC(=S)N(CC(=O)O)C2=O)ccc1OC(=O)c1ccco1	-3.1%	·	-3.2%	123.5%	27.6%	-21.6%
CO[C@H]1[C@H](O[C@H]2O[C@@H](C)[C@@H](O[C@@H]3C[C@](C)(O)[C@H](O)[C@H](C)O3)[C@@H](N(C)C)[C@@H]2O)[C@@H](CC=O)C[C@@H](C)[C@@H](O[C@H]2CC[C@H](N(C)C)[C@H](C)O2)/C=C\C=C/C[C@@H](C)OC(=O)C[C@H]1O	9.9%[21.4 µM]	-1.6%[25.9 µM]	5.5%[21.4 µM]	·	·	·
CC(C)CC(=O)N[C@H](C(=O)N[C@H](C(=O)N[C@@H](CC(C)C)[C@@H](O)CC(=O)N[C@@H](C)C(=O)N[C@@H](CC(C)C)[C@@H](O)CC(=O)O)C(C)C)C(C)C	-24.5%	31.6µM*!	1.2%	-4.3%	7.0%	-9.6%
O=C1NC(=S)/C(=C\c2ccc(-c3ccccc3Cl)o2)S1	-25.4%	?	-28.7%	8.0%	-9.1%	50.1µM*
Cn1nnnc1SCCCNCc1cccc(OCc2ccccc2)c1	0.9%	·	3.5%	1.2%	·	·
Cc1ccc(-c2nc3ccccc3n2C)o1	-3.0%	-0.7%	0.0%	-1.4%	-1.4%	-0.3%
COc1ccc(N=c2ssnc2Cl)cc1	12.6µM*	i	2.7%	-3.0%	0.3%	?
O=C(/C=C/c1ccc(Br)o1)OCc1nc2ccsc2c(=O)[nH]1	?	·	·	·	?	14.1µM*
O=C1/C(=C\c2cccc(O)c2O)SC(=S)N1Cc1ccccc1	20µM*	·	-17.3%	69.8%	6.2%	-23.5%
CCOC(=O)[C@@H](N)CS	49.4%	·	-14.8%	·	·	·
CN(C)CCCn1cc(C2=C(c3c[nH]c4ccccc34)C(=O)NC2=O)c2ccccc21	-9.7%	28.2µM*!	-13.6%	·	-10.1%	·
CCc1nnc(NS(=O)(=O)c2ccc(N/C=C\C(=O)c3ccc4ccccc4c3)cc2)s1	-9.3%	-27.1%	-8.7%	1.5%	-3.1%	50.1µM*
O=C1C=CC(=O)c2c(O)c(N3CCN(CCO)CC3)c(Cl)c(O)c21	·	·	·	·	·	31.6µM*
SMILES	GCN5L2 inh	RECQ1 inh	BLM helicase inh	ERG-DNA inh	APEX1 inh	WRN helicase inh
CC(C)(C)n1ncc2c(=O)n(Cc3cccc(Cl)c3Cl)cnc21	·	·	·	·	19.9%	·
O=C(CCN1CCc2ccccc2C(c2ccccc2)C1)c1ccc2c(c1)OCCO2 (centres undefined)	-11.8%	i	-5.4%	5.3%	19.0%	44.7µM*
CC[n+]1c(/C=C2\Sc3ccccc3N2C)ccc2cccc(C)c21	-3.2%	?	62.6%	82.5%	-1.3%	50.1µM*
Cc1ccccc1-n1c(-c2ccncc2)n[nH]c1=S	-14.9%	-0.2%	-0.8%	1.1%	1.7%	-26.6%
CC(NC(=O)CN1C(=O)c2cccnc2Oc2ccc(Cl)cc21)c1ccccc1 (centres undefined)	-7.4%	·	-0.9%	-6.5%	·	·
CCOC(=O)C1=C(C)N=c2s/c(=C/c3ccc(OCC(=O)O)cc3)c(=O)n2C1c1ccc(SC)cc1 (centres undefined)	?	·	?	·	7.52µM*	·
O=C(CCN1Cc2ccccc2C1)c1ccc2c(c1)OCCO2	-2.3%	-9.6%	1.7%	·	-4.1%	-18.0%
COc1ccccc1NS(=O)(=O)c1cccc(-n2c(O)c(C=Nc3ccccc3C(=O)O)c3ccccc3c2=O)c1	?	-8.0%	-25.2%	-0.3%	-4.7%	50.1µM*
CCOc1cc(C(=O)NCc2ccc3c(c2)CCN3C(=O)c2ccc(F)cc2)cc(OCC)c1OCC	-2.8%	·	-15.7%	4.4%	·	·
CCc1nnc(NS(=O)(=O)c2ccc(NC(=S)NC(=O)/C=C/c3ccc(OC)cc3)cc2)s1	0.7%	3.0%	?	10.0%	2.4%	?
CCc1ccc(Nc2ccc3nonc3c2[N+](=O)[O-])cc1	·	·	·	-2.6%[15.4 µM]	·	10.4%
CCOC(=O)c1cc2c(=Cc3ccc(N(C)C)cc3)c3ccccc3n2[n+]1C	·	·	·	-4.6%	·	15.8µM*
Cc1sc(-n2c(C)cc(/C=C3\SC(=S)NC3=O)c2C)c(C#N)c1C	?	28.2µM*	-28.7%	13.8%	-7.3%	56.2µM*
COc1ccc(/C=C2/SC(=S)N(CC(=O)O)C2=O)cc1OCc1ccc(Cl)cc1	?	·	-9.9%	13.8%	-27.2%	56.2µM*
Cc1ccc(-c2ccc(CN3C(CC(C)C)C(=O)N(Cc4cn(CC5CCCCC5)nn4)CCS3(=O)=O)cc2)cc1 (centres undefined)	·	·	·	·	·	-8.3%
O=C1NC(=O)/C(=C/c2ccc3c(c2)OC(F)(F)O3)S1	-14.7%	·	·	·	·	·
CC/C=C1/OC(=O)c2ccccc21	·	-5.0%	·	·	4.0%	·
CC(=O)c1ccc(NC(=O)CSc2nnc(-c3ccco3)c(-c3ccco3)n2)cc1	?	-7.2%	7.94µM*	26.5%	15.8%	31.6µM*
Cc1c(N2C(=O)c3ccc4c5c(ccc(c35)C2=O)CC4)c(=O)n(-c2ccccc2)n1C	?	11.2µM*	14.1µM*	-0.2%	?	?
COc1ccc(C2=Nn3c(nnc3-c3ccccc3OC)SC2)cc1O[C@H]1CCOC1	·	·	·	·	2.3%	·

Source: PubChem BioAssay (National Center for Advancing Translational Sciences (NCATS))
